Assay outcomes: PubChem, National Center for Advancing Translational Sciences (NCATS)
This is one part of a sample in which hits are shown more often than they occur.
Shiga toxin inh: A qHTS for Small Molecule Inhibitors of Shiga Toxin; Vero cells, Shiga toxin protein synthesis inhibition reporter; inhibition, % at 38.7 µM; hit rate 9.2% among 290,000; AID 2315, 2010; in the data active = inhibition mostly above about 28%, no sharp cut-off; inactive = mostly below about 43%; note: 0% is about no effect
TbPYK inhibitor: qHTS of Trypanosoma Brucei Inhibitors | TbPYK enzyme, Kinase-Glo Plus ATP luminescence, 45 min | Potency, µM (titrated, usually from 76.8 µM), for the others: at the top dose activity, negative = inhibition, actives largely listed as inhibitors | hit rate 0.12% among 410,000; note: potency is the fitted concentration of half-maximal effect; % is set by controls: 0 for no effect and ±100 for the full control effect; nearly all actives have a fitted effect of over 50% in size
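TbPYK + substrate in 50 mM TEA pH 7.2, 100 mM KCl, 10 mM MgCl2, 0.05% BSA, 0.01% Tween-20; cpd pinned; ADP 130 uM final; 45 min RT; Kinase-Glo Plus 10 min; luminescence endpoint.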
LmPK inhibitor: qHTS Assay for Inhibitors of Leishmania Mexicana Pyruvate Kinase (LmPK); hit rate 0.37% among 290,000; purified LmPK, Kinase-Glo ATP luminescence, 1 h; Potency, µM (top dose mostly 57.5 µM), for inactives: at the highest dose activity change, negative = inhibition, hits mostly inhibitors; Q27686; note: potency is the fitted concentration of half-maximal effect; % is set by controls: 0 for no effect and ±100 for the full control effect
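ATP generated from ADP (0.1 mM) and PEP (0.5 mM) by 0.1 nM LmPK over 1 h at room temperature (pH 7.2 imidazole buffer) was detected by coupled luciferase luminescence. Values were normalized to uninhibited and no-enzyme wells.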
Cycloheximide cs: Cycloheximide Counterscreen for Small Molecule Inhibitors of Shiga Toxin; cell reporter, cycloheximide protein synthesis inhibition counterscreen; max response, %; hit rate 12% among 300,000; AID 2314, 2010; in the data active = max response mostly above about 13%, no sharp cut-off; inactive = mostly below about 14%; note: read at 38.3 µM for the half of the compounds with a filed dose; 0% is about no effect
Giardia FBPA inh: qHTS Assay for Inhibitors of Fructose-1,6-bisphosphate Aldolase from Giardia Lamblia; Potency, µM (highest dose often 59.6 µM), for inactives: top-dose activity, negative = inhibition, usual class: inhibitors; purified Giardia FBPA; A8B2U2; AID 2451, 2010; hit rate 0.71% among 290,000; note: potency is the fitted concentration of half-maximal effect; % is set by controls: 0 for no effect and ±100 for the full control effect; nearly all actives have a fitted effect of over 55% in size
Target sequence (A8B2U2 whole entry, looked up): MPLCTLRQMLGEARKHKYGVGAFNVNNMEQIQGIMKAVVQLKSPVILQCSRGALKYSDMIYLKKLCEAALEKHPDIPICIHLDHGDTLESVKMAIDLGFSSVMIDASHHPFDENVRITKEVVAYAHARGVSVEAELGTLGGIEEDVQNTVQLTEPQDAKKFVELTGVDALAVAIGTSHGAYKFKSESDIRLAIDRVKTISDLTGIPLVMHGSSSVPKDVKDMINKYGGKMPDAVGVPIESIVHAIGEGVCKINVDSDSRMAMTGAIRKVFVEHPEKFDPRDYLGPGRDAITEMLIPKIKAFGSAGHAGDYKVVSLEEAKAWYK
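Giardia FBPA (40 nM reagent) was preincubated 10 min at RT with compound (up to 57.5 uM final), then substrate plus GAPDH/TPI/NAD/arsenate coupling system with diaphorase/resazurin was added; resorufin fluorescence (525/598 nm) was read after 20 min.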
Sm TGR block: qHTS Assay for the Inhibitors of Schistosoma Mansoni Peroxiredoxins; Schistosoma mansoni thioredoxin glutathione reductase (TGR), Q962Y6; purified TGR, DTNB reduction, TNB absorbance 405 nm; Potency, µM (highest dose often 114 µM), inactives show at the highest dose activity change, negative = inhibition, hits mostly inhibitors; hit rate 3% among 360,000; note: potency is the fitted concentration of half-maximal effect; % is set by controls: 0 for no effect and ±100 for the full control effect; nearly all actives have a fitted effect of over 60% in size
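TGR 20 nM + NADPH 100 uM (dispensed conc.), cpd preinc 15 min RT; start with NADPH (500 uM addition) then DTNB (15 mM addition). Kinetic TNB absorbance, 405 nm filter. Four-parameter Hill fit across titration.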
* hit, by the source's call. Unless noted, calls come from the whole dose curve; as a rule, active = well fitted curve in the direction sought with a large enough effect; inconclusive = small, poorly fitted or top-dose-only effect, or another doubt; inactive = no such curve, though single readings can be large; an effect the other way counts as inactive or inconclusive.

What do the screens show for `CC(=O)NC(=C(Cl)Cl)S(=O)(=O)c1ccccc1`?
Shiga toxin inh: 66*; TbPYK inhibitor: 5%; LmPK inhibitor: -1%; Cycloheximide cs: 36*; Giardia FBPA inh: 2%; Sm TGR block: inconclusive

What do the screens show for `CCC(C)c1ccc(S(=O)(=O)N2CCN(CC(O)COCC3CCCO3)CC2)cc1` (stereo not drawn)?
TbPYK inhibitor: -2%; Sm TGR block: -6%

What do the screens show for `Cc1cc(C)cc(N2CC(c3nc(-c4ccccc4C)no3)CC2=O)c1` (stereo not drawn)?
TbPYK inhibitor: 5%; Sm TGR block: 3%

What do the screens show for `COc1ccc(Cl)cc1Cn1c(C)c(C(=O)NCc2cccc([N+](=O)[O-])c2)sc1=O`?
TbPYK inhibitor: -1%

How did CSCCOC(=O)C1=C(C)Nc2ccc(C)cc2S1 do in these assays?
Shiga toxin inh: 7; TbPYK inhibitor: -14%; LmPK inhibitor: -3%; Cycloheximide cs: 14*; Giardia FBPA inh: inconclusive; Sm TGR block: 0%

Results for Cc1nc(NC(=O)c2cccnc2Cl)sc1C ?
TbPYK inhibitor: -3%

What do the screens show for `CCCCN(Cc1cccs1)S(=O)(=O)c1cc(-c2cc(C)no2)ccc1C`?
TbPYK inhibitor: -9%; Sm TGR block: -3%

How did CC(C)C(Nc1ncnc2c1oc1ccccc12)C(=O)O (stereo not drawn) do in these assays?
Shiga toxin inh: 24; TbPYK inhibitor: -3%; LmPK inhibitor: -1%; Cycloheximide cs: -2; Giardia FBPA inh: 6%; Sm TGR block: 9%

What do the screens show for `CN1C(=O)c2ccc(C(=O)Nc3ccc4c(c3)OCO4)cc2C1=O`?
Shiga toxin inh: 38; TbPYK inhibitor: 1%; LmPK inhibitor: -4%; Cycloheximide cs: 24*; Sm TGR block: 7%

How did COc1ccc(OCc2cnc(Cl)s2)cc1 do in these assays?
Shiga toxin inh: 60*; TbPYK inhibitor: -7%; LmPK inhibitor: -1%; Cycloheximide cs: 29*; Giardia FBPA inh: 7%; Sm TGR block: 1%

Results for CCOC(=O)c1[nH]c(C)c(C(=O)O)c1C ?
Shiga toxin inh: -15; LmPK inhibitor: 12%; Cycloheximide cs: -8; Giardia FBPA inh: 0%; Sm TGR block: 1%

Results for Cc1ccc(NC(=O)CCCNC(=O)c2ccc(Cl)cc2)nc1 ?
Shiga toxin inh: 63*; TbPYK inhibitor: -7%; LmPK inhibitor: -5%; Cycloheximide cs: 29*; Sm TGR block: -1%

Results for O=C(N/N=C/C1CCCCC1)c1cc(Cl)ccc1O ?
Shiga toxin inh: 45*; TbPYK inhibitor: -11%; LmPK inhibitor: 2%; Cycloheximide cs: 13; Giardia FBPA inh: -26%; Sm TGR block: 5%

What do the screens show for `COc1ccccc1CNC(=O)Cc1ccc(OC)c(OC)c1`?
Shiga toxin inh: -5; TbPYK inhibitor: 0%; LmPK inhibitor: -1%; Cycloheximide cs: -2; Giardia FBPA inh: 1%; Sm TGR block: -5%

Results for COc1ccc(NC(=O)c2nnn(-c3ccc(C(C)C)cc3)c2C)c(OC)c1 ?
TbPYK inhibitor: 6%; Sm TGR block: -2%

How did CC(C)(C)c1ccc(C(=O)C2CCCN(Cc3ccon3)C2)cc1 (stereo not drawn) do in these assays?
Shiga toxin inh: 33*; TbPYK inhibitor: 1%; LmPK inhibitor: 4%; Cycloheximide cs: 22*; Giardia FBPA inh: -13%; Sm TGR block: -17%
